About 79,000 compounds went through this panel and 15% of them were active in at least one assay; those are over-represented in the sample as a whole. Activity calls are given as the source filed them. No stated cut-off is given here; in the data, active means growth inhibition above about 70%; inactive means the rest.
Experiments:
[1] = NCI Yeast Anticancer Drug Screen. Data for the mec2-1 strain (AID 157); details: S. cerevisiae mec2-1 strain, hits give high values
Summary of the method: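 Readout is yeast growth inhibition, normalised to vehicle-treated controls, in the mec2-1 strain exposed to compound.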

[2] = NCI Yeast Anticancer Drug Screen. Data for the rad14 strain (AID 159);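 further: 0% = growth of vehicle-treated control cultures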; details: S. cerevisiae rad14 strain growth inhibition, hits give high values
Summary of the method: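 DNA repair-defective yeast, compound-exposed; % growth inhibition derived by comparison with vehicle-treated controls.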

[3] = NCI Yeast Anticancer Drug Screen. Data for the CLN2oe strain (AID 163);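 further: 0% = growth of vehicle-only control cultures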; details: S. cerevisiae CLN2oe strain, hits give high values
Summary of the method: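 Values reflect how much compound exposure reduced yeast growth, referenced to vehicle-exposed cells. Assay organism is a strain with a defined genetic change affecting cell-cycle control.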

[4] = NCI Yeast Anticancer Drug Screen. Data for the cln2 rad14 strain (AID 165);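 further: 0% = growth equal to vehicle treated cultures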; details: S. cerevisiae cln2 rad14 strain, hits give high values
Summary of the method: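 Relative to vehicle controls, growth inhibition of compound-treated cln2 rad14 yeast was recorded.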

[5] = NCI Yeast Anticancer Drug Screen. Data for the bub3 strain (AID 167); details: S. cerevisiae bub3 mutant strain, hits give high values
Summary of the method: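 In this screen, a yeast mutant lacking normal mitotic checkpoint function is challenged with compound. Relative growth versus vehicle gives the inhibition value.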

[6] = NCI Yeast Anticancer Drug Screen. Data for the wt2 strain (AID 169);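 further: 0% = growth of vehicle-treated yeast cultures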; details: S. cerevisiae wt2 strain growth inhibition, hits give high values
Summary of the method: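 Values express reduction in yeast growth under compound treatment, referenced to vehicle-treated cells.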

[7] = NCI Yeast Anticancer Drug Screen. Data for the mlh1 strain (AID 171);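 further: 0% = growth of vehicle-treated control cultures of the same strain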; details: S. cerevisiae mlh1 strain growth inhibition, hits give high values
Summary of the method: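 Steps: expose the defined-mutant yeast strain to compound; expose a parallel culture to vehicle; measure growth; express compound effect as inhibition relative to the vehicle culture.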

[8] = NCI Yeast Anticancer Drug Screen. Data for the sgs1 strain (AID 173);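 further: 0% = growth of vehicle-only control cultures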; details: S. cerevisiae sgs1 mutant, hits give high values
Summary of the method: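 Treat defined-mutant yeast with compound; measure growth; calculate inhibition relative to vehicle-treated cells.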

[9] = NCI Yeast Anticancer Drug Screen. Data for the mlh1 rad18 strain (AID 175); details: S. cerevisiae mlh1 rad18 strain growth inhibition, hits give high values
Summary of the method: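 Test agents were incubated with a yeast strain of defined genotype (DNA damage repair defect). Inhibition of growth was derived by comparison with vehicle-exposed cultures.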

[10] = NCI Yeast Anticancer Drug Screen. Data for the rad18 strain (AID 177); details: S. cerevisiae rad18 mutant growth inhibition, hits give high values
Summary of the method: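 A genetically defined yeast mutant impaired in DNA damage repair was treated with test compounds, then its growth was measured against cultures receiving vehicle alone.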

[11] = NCI Yeast Anticancer Drug Screen. Data for the rad52 strain (AID 147);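 further: 0% = growth of vehicle-treated control cultures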; details: S. cerevisiae rad52 mutant growth inhibition, hits give high values
Summary of the method: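 Screen used a yeast mutant impaired in DNA repair. After compound exposure, growth was measured. Values reflect inhibition compared with vehicle-treated cells.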

[12] = NCI Yeast Anticancer Drug Screen. Data for the wt1 strain (AID 149);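 further: 0% = growth of vehicle-treated wt1 cultures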; details: S. cerevisiae wt1 strain (SPY 50644) growth inhibition, hits give high values
Summary of the method: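 wt1 strain grown with compound or vehicle; inhibition taken from the growth difference.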

[13] = NCI Yeast Anticancer Drug Screen. Data for the rad50EPP+ strain (AID 151);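 further: 0% = growth of vehicle-treated control cultures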; details: S. cerevisiae rad50 mutant strain, hits give high values
Summary of the method: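 Exposing the rad50EPP+ strain to each compound, growth was compared with vehicle-only cultures to give inhibition.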

[14] = NCI Yeast Anticancer Drug Screen. Data for the mgt1 strain (AID 153); details: S. cerevisiae mgt1 mutant growth inhibition, hits give high values
Summary of the method: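 Genetically defined yeast (mgt1) treated with compound; inhibition of growth expressed against vehicle-treated controls.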

[15] = NCI Yeast Anticancer Drug Screen. Data for the rad50 strain (AID 155);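 further: 0% = growth of vehicle-only cultures of the same strain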; details: S. cerevisiae rad50 strain growth inhibition, hits give high values
Summary of the method: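 DNA repair mutant yeast, compound exposure, growth read-out; inhibition is taken relative to vehicle.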

[16] = at 5.0 µM (retest, dose inferred, filed as 0.5)
[17] = at 50.0 µM (retest, dose inferred, filed as 5.0)

Measured: growth inhibition

N/C(=N\OC(=O)NC(Cl)=C(Cl)Cl)c1cc(C(F)(F)F)cc(C(F)(F)F)c1
active: [1]; at 50.0 µM 89.3% | [1]; at 100.0 µM 95% | [2]; at 100.0 µM 96% | [3]; at 100.0 µM 98% | [4]; [17] 94% | [4]; at 50.0 µM 89% | [5]; [17] 91% | [5]; at 50.0 µM 89.9% | [5]; at 100.0 µM 96% | [6]; at 100.0 µM 96% | [7]; at 100.0 µM 97% | [8]; at 100.0 µM 97% | [9]; at 50.0 µM 88% | [10]; at 33.0 µM 72% | [10]; at 100.0 µM 97%
inactive: [1]; [16] 36% | [1]; at 11.0 µM -32% | [1]; at 33.0 µM 33% | [1]; [17] 58% | [2]; at 1.2 µM -53% | [2]; at 3.7 µM -36% | [2]; at 11.0 µM -48% | [2]; at 33.0 µM 18% | [3]; at 1.2 µM 25% | [3]; at 3.7 µM 11% | [3]; at 11.0 µM 7% | [3]; at 33.0 µM 66% | [4]; [16] 45% | [5]; at 1.2 µM -23% | [5]; at 3.7 µM -9% | [5]; [16] 34% | [5]; at 11.0 µM -30% | [5]; at 33.0 µM 23% | [6]; at 1.2 µM -43% | [6]; at 3.7 µM -32% | [6]; at 11.0 µM -36% | [6]; at 33.0 µM 38% | [7]; at 1.2 µM -27% | [7]; at 3.7 µM -11% | [7]; at 11.0 µM -14% | [7]; at 33.0 µM 57% | [8]; at 1.2 µM -22% | [8]; at 3.7 µM -16% | [8]; at 11.0 µM -9% | [8]; at 33.0 µM 68% | [9]; [16] 42% | [9]; [17] 67% | [10]; at 1.2 µM -20% | [10]; at 3.7 µM -21% | [10]; at 11.0 µM -2%

CC(Br)C(=O)c1ccc2cc(Br)c3ccccc3c2c1 (stereo not given)
inactive: [11]; at 1.2 µM -2% | [11]; at 3.7 µM -2% | [11]; at 11.0 µM -2% | [11]; at 33.0 µM 4% | [11]; at 100.0 µM 2% | [12]; at 1.2 µM 0% | [12]; at 3.7 µM 0% | [12]; at 11.0 µM 1% | [12]; at 33.0 µM -5% | [12]; at 100.0 µM -3% | [13]; at 1.2 µM 2% | [13]; at 3.7 µM 14% | [13]; at 11.0 µM 24% | [13]; at 33.0 µM 35% | [13]; at 100.0 µM 39% | [14]; at 1.2 µM -1% | [14]; at 3.7 µM -1% | [14]; at 11.0 µM -1% | [14]; at 33.0 µM 2% | [14]; at 100.0 µM 5% | [15]; at 1.2 µM 1% | [15]; at 3.7 µM -2% | [15]; [16] -3% | [15]; at 11.0 µM 10% | [15]; at 33.0 µM 0% | [15]; [17] 41% | [15]; at 50.0 µM 63.7% | [15]; at 100.0 µM 0% | [1]; at 1.2 µM 2% | [1]; at 3.7 µM 4% | [1]; [16] -5% | [1]; at 11.0 µM 6% | [1]; at 33.0 µM 6% | [1]; [17] 12% | [1]; at 50.0 µM 27.4% | [1]; at 100.0 µM 16% | [2]; at 1.2 µM 0% | [2]; at 3.7 µM -1% | [2]; at 11.0 µM 0% | [2]; at 33.0 µM -5% | [2]; at 100.0 µM 17% | [3]; at 1.2 µM -4% | [3]; at 3.7 µM -2% | [3]; at 11.0 µM -7% | [3]; at 33.0 µM -4% | [3]; at 100.0 µM -1% | [4]; [16] -24% | [4]; [17] -32% | [4]; at 50.0 µM 26.5% | [5]; at 1.2 µM -7% | [5]; at 3.7 µM -1% | [5]; [16] -10% | [5]; at 11.0 µM 3% | [5]; at 33.0 µM 2% | [5]; [17] 23% | [5]; at 50.0 µM 58% | [5]; at 100.0 µM -3% | [6]; at 1.2 µM -3% | [6]; at 3.7 µM -1% | [6]; at 11.0 µM -1% | [6]; at 33.0 µM 3% | [6]; at 100.0 µM 4% | [7]; at 1.2 µM 4% | [7]; at 3.7 µM 4% | [7]; at 11.0 µM 6% | [7]; at 33.0 µM -11% | [7]; at 100.0 µM 17% | [8]; at 1.2 µM 3% | [8]; at 3.7 µM 8% | [8]; at 11.0 µM 14% | [8]; at 33.0 µM 17% | [8]; at 100.0 µM 17% | [9]; [16] 9% | [9]; [17] 38% | [9]; at 50.0 µM 68.3% | [10]; at 1.2 µM 5% | [10]; at 3.7 µM 5% | [10]; at 11.0 µM 17% | [10]; at 33.0 µM 18% | [10]; at 100.0 µM 22%

CC(=O)Oc1cc(-c2cc(OC(C)=O)c(OC(C)=O)c3ccccc23)c2ccccc2c1OC(C)=O
active: [11]; at 100.0 µM 79% | [14]; at 100.0 µM 82% | [15]; [17] 82% | [15]; at 50.0 µM 83.5% | [15]; at 100.0 µM 86% | [1]; [17] 70% | [1]; at 50.0 µM 82.6% | [1]; at 100.0 µM 79% | [2]; at 100.0 µM 95% | [5]; [17] 93% | [5]; at 50.0 µM 86.8% | [5]; at 100.0 µM 87% | [6]; at 100.0 µM 86% | [7]; at 100.0 µM 93% | [9]; [17] 96% | [9]; at 50.0 µM 93.6% | [10]; at 100.0 µM 90%
inactive: [11]; at 1.2 µM 3% | [11]; at 3.7 µM 4% | [11]; at 11.0 µM 7% | [11]; at 33.0 µM 13% | [12]; at 1.2 µM 8% | [12]; at 3.7 µM 12% | [12]; at 11.0 µM 10% | [12]; at 33.0 µM 12% | [12]; at 100.0 µM 59% | [13]; at 1.2 µM 3% | [13]; at 3.7 µM 6% | [13]; at 11.0 µM 12% | [13]; at 33.0 µM 19% | [13]; at 100.0 µM 21% | [14]; at 1.2 µM 5% | [14]; at 3.7 µM 5% | [14]; at 11.0 µM 5% | [14]; at 33.0 µM 13% | [15]; at 1.2 µM 4% | [15]; at 3.7 µM 8% | [15]; [16] 22% | [15]; at 11.0 µM 12% | [15]; at 33.0 µM 24% | [1]; at 1.2 µM 2% | [1]; at 3.7 µM 9% | [1]; [16] 14% | [1]; at 11.0 µM 12% | [1]; at 33.0 µM 24% | [2]; at 1.2 µM 1% | [2]; at 3.7 µM 3% | [2]; at 11.0 µM 7% | [2]; at 33.0 µM 43% | [3]; at 1.2 µM 3% | [3]; at 3.7 µM 0% | [3]; at 11.0 µM -5% | [3]; at 33.0 µM -2% | [3]; at 100.0 µM 57% | [4]; [16] 7% | [4]; [17] 56% | [4]; at 50.0 µM 38% | [5]; at 1.2 µM 3% | [5]; at 3.7 µM 4% | [5]; [16] 17% | [5]; at 11.0 µM 7% | [5]; at 33.0 µM 26% | [6]; at 1.2 µM 10% | [6]; at 3.7 µM 9% | [6]; at 11.0 µM 8% | [6]; at 33.0 µM 11% | [7]; at 1.2 µM 1% | [7]; at 3.7 µM 3% | [7]; at 11.0 µM 6% | [7]; at 33.0 µM 23% | [9]; [16] 19% | [10]; at 1.2 µM 1% | [10]; at 3.7 µM 6% | [10]; at 11.0 µM 10% | [10]; at 33.0 µM 26%

Source: PubChem BioAssay (NCI)
